Values joined by “and” are separate entries in the source; they are usually repeats but may differ in a detail not shown here. Equal entries are not always repeated. Records with an inconclusive call do not appear. Entries that show only a call come without a potency. A structure can be active in one record and inactive in another. Active and inactive are the calls of the source. Unless noted, calls come from the whole dose curve; as a rule, active = well fitted curve in the direction sought with a large enough effect in the repeat runs; inconclusive = weak or mixed curves; inactive = no such curve, though single readings can be large; an effect the other way counts as inactive or inconclusive. Starred links: 1 amine or outer side, 2 acyl side, 3 side chain; linkers in the order of their positions; H or OH if unused. Positions of bridges follow the written chain, without caps; N, C: chain ends. Non-standard residues stand in square brackets, D forms with d. Residues, ends and D or L forms follow the SMILES beside them. Chains are numbered I, II in the order given. Actinocin(9to1) = Cc1c2oc3c(C)ccc(C(=O)[*:1])c3nc-2c(C(=O)[*:2])c(N)c1=O; NMeV = CN[C@H](C(=O)O)C(C)C; Sar = CNCC(=O)O
What was measured:
[1] = qHTS assay to identify small molecule antagonists of the estrogen receptor alpha (ER-alpha) signaling pathway using the BG1 cell line in the presence of 0.1 nM 17-beta-estradiol - cell viability counter screen (AID 1259241); note: nearly all actives have a fitted effect of over 40% in size; note: potency is the fitted concentration of half-maximal effect
How it was run: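 Cytotoxicity counter-screen: live-cell protease activity measured by fluorescence (30 min reagent step) in the same wells. Cells were VM7Luc4E2 with endogenous ER-alpha and ERE-driven luciferase, treated 22 hr at 37C alongside 0.1 nM 17beta-estradiol final.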

[2] = target: Androgen receptor (Homo sapiens) (UniProt P10275); assay: qHTS assay to identify small molecule antagonists of the androgen receptor (AR) signaling pathway using the MDA cell line in the presence of 0.5 nM R1881 (AID 1259243); note: nearly all actives have a fitted effect of over 50% in size; note: potency is the fitted concentration of half-maximal effect
Sequence of Androgen receptor (Homo sapiens) (P10275 whole entry, looked up): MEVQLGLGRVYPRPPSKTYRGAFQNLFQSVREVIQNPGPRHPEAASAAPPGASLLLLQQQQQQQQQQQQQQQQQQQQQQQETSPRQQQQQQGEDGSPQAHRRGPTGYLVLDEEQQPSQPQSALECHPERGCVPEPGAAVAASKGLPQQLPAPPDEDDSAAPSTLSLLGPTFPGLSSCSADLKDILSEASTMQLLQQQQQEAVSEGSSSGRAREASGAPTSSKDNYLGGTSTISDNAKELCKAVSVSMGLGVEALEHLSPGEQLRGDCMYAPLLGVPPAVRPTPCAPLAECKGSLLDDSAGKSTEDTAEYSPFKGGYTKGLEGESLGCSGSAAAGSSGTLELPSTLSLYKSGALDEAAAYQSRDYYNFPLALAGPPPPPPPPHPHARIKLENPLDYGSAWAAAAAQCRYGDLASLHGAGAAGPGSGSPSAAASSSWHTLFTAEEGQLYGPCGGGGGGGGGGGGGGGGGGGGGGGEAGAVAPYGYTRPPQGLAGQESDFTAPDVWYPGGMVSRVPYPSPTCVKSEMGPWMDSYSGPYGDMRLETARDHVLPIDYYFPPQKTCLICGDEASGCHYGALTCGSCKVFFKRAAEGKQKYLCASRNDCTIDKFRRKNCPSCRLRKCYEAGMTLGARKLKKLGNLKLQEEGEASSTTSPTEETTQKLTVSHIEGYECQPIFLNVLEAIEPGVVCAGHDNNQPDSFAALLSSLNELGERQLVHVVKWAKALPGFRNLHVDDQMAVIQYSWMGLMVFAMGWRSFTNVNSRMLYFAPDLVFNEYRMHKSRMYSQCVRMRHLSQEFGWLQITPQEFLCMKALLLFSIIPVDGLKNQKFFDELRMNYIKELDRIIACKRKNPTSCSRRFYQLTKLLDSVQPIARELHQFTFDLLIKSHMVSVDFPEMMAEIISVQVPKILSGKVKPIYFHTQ
How it was run: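 Luminescence from an AR/GR-responsive MMTV-luciferase construct in MDA-kb2 breast carcinoma cells, read 30 min after ONE-Glo, following 16 hr co-treatment with compounds and 0.5 nM R1881.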

[3] = target: Estrogen receptor (Homo sapiens) (UniProt P03372); assay: qHTS assay to identify small molecule antagonists of the estrogen receptor alpha (ER-alpha) signaling pathway using the BG1 cell line in the presence of 0.1 nM 17-beta-estradiol (AID 1259244); note: nearly all actives have a fitted effect of over 50% in size; note: potency is the fitted concentration of half-maximal effect
Sequence of Estrogen receptor (Homo sapiens) (P03372 whole entry, looked up): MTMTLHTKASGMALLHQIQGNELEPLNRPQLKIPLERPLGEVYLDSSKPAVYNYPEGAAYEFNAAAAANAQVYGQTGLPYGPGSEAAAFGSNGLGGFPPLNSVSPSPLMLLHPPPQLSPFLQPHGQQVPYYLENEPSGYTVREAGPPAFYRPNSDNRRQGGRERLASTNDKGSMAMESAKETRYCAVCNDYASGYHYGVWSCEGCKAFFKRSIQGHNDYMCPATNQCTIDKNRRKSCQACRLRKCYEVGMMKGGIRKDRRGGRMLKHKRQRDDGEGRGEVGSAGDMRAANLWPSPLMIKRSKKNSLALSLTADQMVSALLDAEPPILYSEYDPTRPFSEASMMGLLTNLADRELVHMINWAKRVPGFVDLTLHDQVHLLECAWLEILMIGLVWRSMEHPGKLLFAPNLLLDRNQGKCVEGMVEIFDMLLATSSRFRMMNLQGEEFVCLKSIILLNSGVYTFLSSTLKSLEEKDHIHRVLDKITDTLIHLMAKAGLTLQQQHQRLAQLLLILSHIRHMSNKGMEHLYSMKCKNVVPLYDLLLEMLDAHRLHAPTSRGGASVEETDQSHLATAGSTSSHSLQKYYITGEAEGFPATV
How it was run: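 Luciferase signal from VM7Luc4E2 ERE-reporter cells, co-dosed with test compound and 0.1 nM final 17beta-estradiol for 22 h, read with ONE-Glo.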

[4] = qHTS assay to identify small molecule phospholipidosis (PLD) inducers (AID 1259344; active = well fitted curve in the direction sought with a large enough effect; an effect the other way counts as inactive or inconclusive)
How it was run: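 Read-out is LipidTOX Red fluorescence (ex 595/em 615) imaged in HepG2 cells after 24 h compound exposure at 37 C, with Hoechst nuclear counterstain (ex 352/em 461) allowing per-cell normalisation.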

[5] = qHTS assay to identify small molecule HDAC inhibitors (AID 1259364);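 note: wild-type HCT-116 cells with endogenous class I/II HDAC activity; top concentration of the series differs between compounds; nearly all actives have a fitted effect of over 45% in size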
How it was run: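 HCT-116 wt cells, 1,500/well, overnight attach. Compounds (DMSO) 2 h, 37 °C. HDAC-Glo I/II, 30 min RT. Luminescence.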

[6] = qHTS assay to identify small molecule HDAC inhibitors - cell viability counter screen (AID 1259365); note: series mostly up to about 92 µM; nearly all actives have a fitted effect of over 50% in size
How it was run: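 CellTiter-Glo luminescence (30 min, room temperature) reported viability after a 2 h compound exposure at 37 C. Cells: wild-type HCT-116, 1,500 per well, seeded the night before.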

[7] = qHTS assay to identify small molecule agonists of the sonic hedgehog signaling (Shh) pathway - cell viability counter screen (AID 1259366); note: nearly all actives have a fitted effect of over 50% in size; note: potency is the fitted concentration of half-maximal effect
How it was run: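 Cytotoxicity counter screen: CellTiter-Fluor reagent added after 23 h compound exposure, then 1 h at 37C and fluorescence read. Cells were 3T3 Gli1-Luc, seeded 2,000 per well and dosed 4 h post-plating.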

[8] = qHTS assay to identify small molecule antagonists of the sonic hedgehog signaling (Shh) pathway - cell viability counter screen (AID 1259367); note: nearly all actives have a fitted effect of over 55% in size; note: potency is the fitted concentration of half-maximal effect
How it was run: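 Fluorescence read-out (CellTiter-Fluor, 1 hr at 37C) taken after 23 hr compound treatment of 3T3 Gli1-Luc cells stimulated with conditioned medium. Cells were seeded at 2,000 per well and pre-incubated 4 hr.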

[9] = qHTS assay to identify small molecule agonists of the sonic hedgehog signaling (Shh) pathway (AID 1259368; calls by dose curve;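 note: NIH/3T3-derived 3T3Gli1-Luc cells carrying a stable Gli1-driven firefly luciferase reporter; series mostly up to about 92 µM; nearly all actives have a fitted effect of over 15% in size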)
How it was run: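 Following a 24 hr incubation with DMSO-dissolved compounds at 37 C, 5% CO2, Gli1-Luc NIH/3T3-derived cells received luciferase reagent for 30 min at room temperature prior to luminescence measurement.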

[10] = qHTS assay to identify small molecule antagonists of the androgen receptor (AR) signaling pathway using the MDA cell line in the presence of 0.5 nM R1881 - cell viability counter screen (AID 1259242); note: nearly all actives have a fitted effect of over 45% in size; note: potency is the fitted concentration of half-maximal effect
How it was run: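 Cells seeded at 3,000/well and allowed 5 hr at 37C, 0% CO2 before compound transfer and R1881 (0.5 nM final) addition; 16 hr later, live-cell protease fluorescence indicated cytotoxicity.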

Structure (SMILES) | Potency [1] | Potency [2] | Potency [3] | Potency [4] | Potency [5] | Potency [6] | Potency [7] | Potency [8] | Potency [9] | Potency [10]
Cc1c2oc3c(C)ccc(C(=O)N[C@@H]4C(=O)N[C@H](C(C)C)C(=O)N5CCC[C@H]5C(=O)N(C)CC(=O)N(C)[C@@H](C(C)C)C(=O)O[C@@H]4C)c3nc-2c(C(=O)N[C@@H]2C(=O)N[C@H](C(C)C)C(=O)N3CCC[C@H]3C(=O)N(C)CC(=O)N(C)[C@@H](C(C)C)C(=O)O[C@@H]2C)c(N)c1=O (I: T[dV]P[Sar][NMeV] / II: T[dV]P[Sar][NMeV]; ester I:1-I:C, II:1-II:C; linker I:N-II:N via Actinocin(9to1)) | 26.6 µM (active) | 26.6 nM (active) and 9.4 nM (active) | 23.7 nM (active) and 53.1 nM (active) | inactive | inactive | inactive | 42.1 nM (active) and 168 nM (active) | 42.1 nM (active) and 119 nM (active) | inactive | –
Oc1ccc(Cl)cc1Cc1cc(Cl)ccc1O | inactive | 13.9 µM (active) and 27.3 µM (active) and 23.7 µM (active) | 44.1 µM (active) and 68.6 µM (active) | inactive | – | – | 62.3 µM (active) and inactive | 55.5 µM (active) and 43.3 µM (active) and inactive | inactive | –
CCOC(=O)C(C)C(C)=O (stereo unspecified) | inactive | – | – | – | inactive | inactive | inactive | inactive | inactive | inactive
O=C(O[C@@H]1Cc2c(O)cc(O)cc2O[C@@H]1c1cc(O)c(O)c(O)c1)c1cc(O)c(O)c(O)c1 | – | – | inactive | – | inactive | inactive | 27.4 µM (active) and 26.3 µM (active) | 23.4 µM (active) | inactive | –
Nc1ccc(O)cc1 | – | 25.3 µM (active) and inactive | 28.4 µM (active) and inactive | inactive | inactive | – | 17.9 µM (active) | 31.8 µM (active) and inactive | inactive | 50.4 µM (active) and inactive
Cc1occc(=O)c1OC(=O)C(C)C | inactive | – | – | – | inactive | inactive | inactive | inactive | inactive | inactive
CCc1cc(C(C)(C)C)c(O)c(C(C)(C)C)c1 | inactive | – | – | – | inactive | inactive | inactive | inactive | inactive | inactive
C[N+]1([O-])CCOCC1 | inactive | – | – | – | inactive | inactive | inactive | inactive | inactive | inactive
CCN(CC)CCOc1ccc(/C(=C(\Cl)c2ccccc2)c2ccccc2)cc1 | inactive | – | – | – | inactive | inactive | – | inactive | inactive | –
CCCCCCCCCCCC[N+](C)(C)C | inactive | – | – | – | – | inactive | 43.1 µM (active) and 61.1 µM (active) and 54.5 µM (active) | 60.9 µM (active) and 61.1 µM (active) and 30.6 µM (active) | inactive | inactive and 24.3 µM (active)
COc1ccc(CCN(C)CCCC(C#N)(c2ccc(OC)c(OC)c2)C(C)C)cc1OC (stereo unspecified) | – | – | – | inactive | – | – | – | – | – | –
COc1ccc(COC(C)=O)cc1 | inactive | – | – | – | – | inactive | inactive | inactive | inactive | inactive
CCN(CC)c1ccc2c(C)cc(=O)oc2c1 | – | – | inactive | – | inactive | inactive | – | – | inactive | inactive
O=C(Cl)c1cccc(C(=O)Cl)c1 | inactive | – | – | – | inactive | inactive | inactive | inactive | inactive | inactive
CC(C)(C)c1ccccc1 | inactive | – | – | – | – | inactive | inactive | inactive | inactive | inactive
CC(N)=O | inactive | – | – | – | inactive | inactive | inactive | inactive | inactive | inactive
O=C1OC2(c3ccc(O)cc3Oc3cc(O)ccc32)c2ccccc21 | – | – | inactive | inactive | inactive | inactive | – | – | inactive | –
CCCCCCCCCCCCc1ccccc1O | inactive | 30.2 µM (active) and 24.3 µM (active) | inactive and 61.1 µM (active) | – | inactive | inactive | 60.3 µM (active) and 61.1 µM (active) | 60.3 µM (active) and 61.1 µM (active) | inactive | –
Oc1c(Cl)cc(Cl)c(Cl)c1Cc1c(O)c(Cl)cc(Cl)c1Cl | – | 3.43 µM (active) and 6.11 µM (active) and 6.68 µM (active) | – | inactive | – | – | 30.5 µM (active) and inactive | inactive | inactive | 8.41 µM (active)
O=Nc1ccc(Nc2ccccc2)cc1 | inactive | 48.8 µM (active) and 54.5 µM (active) | inactive | – | – | – | 24.5 µM (active) and 24.3 µM (active) | 27.4 µM (active) and 54.5 µM (active) | inactive | –
Oc1c(Cl)cc(Cl)cc1Sc1cc(Cl)cc(Cl)c1O | inactive | – | 12.2 µM (active) and 17.5 µM (active) and 15.4 µM (active) | inactive | inactive | – | inactive | 27.4 µM (active) and inactive | inactive | –
CCC(CO)(CO)COCC(CC)(CO)CO | inactive | – | – | – | – | – | inactive | inactive | inactive | inactive
CCCCCCC(O)CCCCCCCCCCC(=O)O (stereo unspecified) | inactive | – | – | – | inactive | inactive | inactive | inactive | inactive | inactive
Cc1cccc2n[nH]nc12 | inactive | – | – | – | inactive | inactive | inactive | inactive | inactive | inactive
C/C=C/c1ccc(OCC)c(O)c1 | inactive | – | – | – | – | – | inactive | inactive | inactive | inactive
CC(C)CCCCCCc1ccc(O)cc1 | – | – | 5.54 µM (active) and inactive | inactive | inactive | – | 62.2 µM (active) | 55.4 µM (active) and inactive | inactive | 6.98 µM (active) and inactive
O=C(O)CCc1ccccc1 | inactive | – | – | – | inactive | inactive | inactive | inactive | inactive | inactive
CCC(=O)/C=C/C1C(C)=CCCC1(C)C (stereo unspecified) | inactive | – | – | – | – | inactive | inactive | inactive | inactive | inactive
COC(=O)[C@H]1[C@H]2C[C@@H]3c4[nH]c5cc(OC)ccc5c4CCN3C[C@H]2C[C@@H](OC(=O)c2cc(OC)c(OC)c(OC)c2)[C@@H]1OC | inactive | – | – | – | inactive | inactive | inactive | inactive | inactive | inactive
COc1ccc(CCN2CCC(Nc3nc4ccccc4n3Cc3ccc(F)cc3)CC2)cc1 | 49.6 µM (active) | – | – | – | inactive | inactive | 1.11 µM (active) and 3.76 µM (active) | 1.4 µM (active) and 11.9 µM (active) | inactive | 17.6 µM (active) and 21.1 µM (active)
